# Values joined by “and” are separate entries in the source; they are usually repeats but may differ in a detail not shown here. Equal entries are not always repeated. Results filed as inconclusive are left out. A call without a number means that no potency is given here. Active and inactive are the calls of the source. Unless noted, calls follow the shape of the dose curve; as a rule, active = well fitted curve in the direction sought with a large enough effect; inconclusive = small, poorly fitted or top-dose-only effect, or another doubt; inactive = no such curve, though single readings can be large; an effect the other way counts as inactive or inconclusive.
# What was measured:
# [1] = P-glycoprotein substrates identified in KB-3-1 adenocarcinoma cell line, qHTS therapeutic library screen (AID 1346986); also: nearly all actives have a fitted effect of over 60% in size;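 also: potency is read from the fitted curve at half-maximal effect; potency is for cytotoxicity meaning loss of cell viability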
# Outline: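 In 1536-well format, 500 cells/well received pinned compound titrations and were incubated 72 h, 5% CO2. Viability was read by CellTiter-Glo; cytotoxic if AC50 < 10 uM and efficacy >50%.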
# [2] = P-glycoprotein substrates identified in KB-8-5-11 adenocarcinoma cell line, qHTS therapeutic library screen (AID 1346987); also: nearly all actives have a fitted effect of over 65% in size; also: potency is read from the fitted curve at half-maximal effect
# Outline: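 Compounds are pinned in dose-response onto KB-8-5-11 cells (500 cells/well, colchicine-free medium) and left 72 h at 37 degree C. CellTiter-Glo luminescence then yields AC50 values.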
# [3] = Primary qHTS for inhibitors of nuclear receptor binding SET domain protein 2 (NSD2) in an isogenic RCH-ACV NSD2 p.E1099K mutant (9B) (AID 1645876); also: nearly all actives have a fitted effect of over 70% in size; also: potency is read from the fitted curve at half-maximal effect
# [4] = Primary qHTS for inhibitors of nuclear receptor binding SET domain protein 2 (NSD2) in an RCH-ACV wild type WT cells (2C) (AID 1645877); also: nearly all actives have a fitted effect of over 70% in size; also: potency is read from the fitted curve at half-maximal effect
# [5] = target: Glutathione peroxidase 1 (Homo sapiens) (UniProt P07203); assay: Primary qHTS Assay for Inhibitors of Recombinant Selenoprotein Glutathione Peroxidase 1 (GPX1) (AID 1845191); also: nearly all actives have a fitted effect of over 65% in size; also: potency is read from the fitted curve at half-maximal effect
# Outline: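 GR-coupled readout: NADPH consumption tracked by fluorescence, ex 340/em 450 nm, at t=0 and after 15 min at RT. Final mix 10 nM GPX1, 1 mM GSH, 0.5 mM CHP, 0.5 mM NADPH, 100 nM GR, 0.01% BSA, following 30 min enzyme–compound preincubation.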
# [6] = target: Calcium and integrin-binding protein 1 (Homo sapiens) (UniProt Q99828); assay: Primary qHTS for Identification of Calcium Integrin Binding Protein 1 (CIB1) Competitor (AID 1508620);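 also: GST tagged CIB1 binding a fluorescein labelled alphaIIb integrin peptide tracer; top concentration of the series differs between compounds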
# Outline: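 Fluorescence polarization competition: GST-tagged CIB1 (1 uM final) preincubated with compound 15 min at room temperature, then FITC-labelled alphaIIb peptide (100 nM final) added. After 15 min at room temperature, polarization read at Ex 480/Em 540.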
# [7] = Drug repurposing screens with cells derived from glioblastoma tumor samples (AID 1345199); details: GBM patient neurospheres viability, ATP luminescence, 48 h; for Potency: tumour line A; also: potency is read from the fitted curve at half-maximal effect; as to all read-outs here: nearly all actives have a fitted effect of over 40% in size
# Outline: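 Primary testing used CD133+ neurospheres from four GBM patients, seven concentrations, 48 h exposure and ATP-based viability; confirmation added three slower-growing patient lines.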
# [8] = qHTS drug screen for cell cycle checkpoint inhibitors in PARPi-resistant BRCA-mutant ovarian cancer cell lines. (AID 1963452; calls by dose curve; also: potency is read from the fitted curve at half-maximal effect); details: PEO1/OlaR viability, CellTiter-Glo luminescence, 96 h; for Z-AUC: stronger effect = lower value
# Outline: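 PEO1, PEO4 and PEO1/OlaR ovarian cancer cells, 600 per well, exposed 96 h at 37C to a dilution series. Viability read by CellTiter-Glo luminescence, normalized to DMSO and empty wells; activity summarized as Z-AUC.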
# [9] = target: Phospholipid hydroperoxide glutathione peroxidase GPX4 (Homo sapiens) (UniProt P36969); assay: Primary qHTS Assay for Inhibitors of Recombinant Selenoprotein Glutathione Peroxidase 4 (GPX4) (AID 1845192); details: outcome: dose series up to 50 µM unless noted; also: nearly all actives have a fitted effect of over 65% in size; also: potency is read from the fitted curve at half-maximal effect
# Outline: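 Steps: GPX4 plus compound, 30 min RT; add GR/GSH/NADPH master mix; start with cumene hydroperoxide; read 340/450 nm fluorescence at 0 and 15 min. Finals were 200 nM GPX4, 1 mM GSH, 0.5 mM CHP, 0.5 mM NADPH, 100 nM GR.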
# [10] = at 45.9 µM (top of the series), tumour line D
# [11] = at 46.1 µM (top of the series), tumour line C
# [12] = at 45.9 µM (top of the series), tumour line B
# [13] = measured here: PEO1 parental Z-AUC
# Chain of Glutathione peroxidase 1 (Homo sapiens) (P07203 whole entry, looked up): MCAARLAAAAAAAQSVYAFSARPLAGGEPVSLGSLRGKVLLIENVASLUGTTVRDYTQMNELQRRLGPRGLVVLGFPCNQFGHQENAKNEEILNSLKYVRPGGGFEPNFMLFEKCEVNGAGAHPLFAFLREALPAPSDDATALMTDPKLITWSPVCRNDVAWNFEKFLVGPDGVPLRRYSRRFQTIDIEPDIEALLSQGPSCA
# Chain of Phospholipid hydroperoxide glutathione peroxidase GPX4 (Homo sapiens) (P36969 whole entry, looked up): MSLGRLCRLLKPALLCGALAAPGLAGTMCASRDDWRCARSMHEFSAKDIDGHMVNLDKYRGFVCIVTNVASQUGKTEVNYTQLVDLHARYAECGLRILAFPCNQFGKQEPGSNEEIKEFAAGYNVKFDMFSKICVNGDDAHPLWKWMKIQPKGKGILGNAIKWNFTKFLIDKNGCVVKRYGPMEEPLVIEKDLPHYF
# Chain of Calcium and integrin-binding protein 1 (Homo sapiens) (Q99828 whole entry, looked up): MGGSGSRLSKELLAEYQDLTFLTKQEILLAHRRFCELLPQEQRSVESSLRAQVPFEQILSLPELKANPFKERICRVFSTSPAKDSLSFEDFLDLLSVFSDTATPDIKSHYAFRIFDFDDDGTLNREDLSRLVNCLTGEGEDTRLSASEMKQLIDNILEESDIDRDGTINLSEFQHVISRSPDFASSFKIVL
compound,measurement,setting,value
COc1ccc(C(=O)Nc2sc3c(c2C(N)=O)CCCC3)cc1OC,Potency,[1],inactive
same,Potency,[2],inactive
same,Potency,[3],inactive
same,Potency,[4],inactive
same,Potency,[5],inactive
CC1(C)N=C(N)N=C(N)N1c1ccc(Cl)cc1,Potency,[2],inactive
C=CC(=O)c1ccc2ccccc2c1,Potency,[1],inactive
same,Potency,[2],inactive
same,Potency,[4],inactive
same,Potency,[5],inactive
CCN(CC)C(=O)c1cc(S(=O)(=O)Cc2ccccc2)c(N2CCC(c3ccccc3)CC2)cc1N(CC)CCN(C)C,Potency,[2],16.4 µM (active)
same,outcome,[6],inactive
CCCCCCCCCCCCCCCCSCC(COC)COP(=O)([O-])OCC[N+](C)(C)C (stereo not drawn),Potency,[2],inactive
same,"activity, negative = cell killing",[7]; [10],-10.7% (inactive)
same,"activity, negative = cell killing",[7]; [11],5.78% (inactive)
same,Potency,[7],22.4 µM (active)
C[N+]1(C)CCN(CC(O)(c2ccccc2)C2CCCCC2)CC1 (stereo not drawn),Potency,[5],inactive
same,"activity, negative = cell killing",[7]; [12],4.18% (inactive)
same,"activity, negative = cell killing",[7]; [10],-11.4% (inactive)
same,"activity, negative = cell killing",[7]; [11],3.68% (inactive)
COc1cc([C@@H]2c3cc4c(cc3C(O[C@@H]3O[C@@H]5CO[C@@H](C)O[C@H]5[C@H](O)[C@H]3O)C3COC(=O)[C@@H]32)OCO4)cc(OC)c1OP(=O)(O)O (stereo partly drawn),"activity, negative = cell killing",[7]; [12],-18.7% (inactive)
same,"activity, negative = cell killing",[7]; [10],-17% (inactive)
same,"activity, negative = cell killing",[7]; [11],-13.7% (inactive)
same,Potency,[7],15.8 µM (active)
O=c1[nH]ccc2c(S(=O)(=O)N3CCCNCC3)cccc12,Potency,[1],inactive
same,Potency,[2],inactive
same,Potency,[3],inactive
same,Potency,[4],inactive
same,Potency,[5],inactive
NC(=O)c1sc(-c2ccsc2)cc1N,Potency,[1],inactive
same,Potency,[2],inactive
same,Potency,[3],inactive
same,Potency,[4],inactive
same,Potency,[5],inactive
S=c1ssc2c1CCC2,Potency,[1],inactive
same,Potency,[2],inactive
same,Potency,[3],inactive
same,Potency,[4],inactive
same,Potency,[5],14.3 µM (active)
COc1cc(OC)c2ccc(=O)oc2c1,Potency,[1],inactive
same,Potency,[2],inactive
same,Potency,[3],inactive
same,Potency,[4],inactive
same,Potency,[5],25.5 µM (active)
O=C(Nc1ccc(S(=O)(=O)Nc2nccs2)cc1)c1cc(-c2ccccc2)nc2ccccc12,Potency,[1],inactive
same,Potency,[2],inactive
same,outcome,[6],inactive
same,Potency,[5],inactive
CCOC(=O)c1cc2ccc(O)cc2oc1=O,Potency,[1],inactive
same,Potency,[2],inactive
same,Potency,[3],inactive
same,Potency,[4],inactive
Cc1cc(N2CCOCC2)cc2[nH]c(-c3c(NCC(O)c4cccc(Cl)c4)cc[nH]c3=O)nc12 (stereo not drawn),Potency,[1],2.06 µM (active)
same,Potency,[2],5.8 µM (active)
same,Potency,[3],1.64 µM (active)
same,Potency,[4],1.46 µM (active)
Cc1ccc(NS(=O)(=O)c2cc3c(cc2NC(C)CO)NC(=O)CC3)cc1C (stereo not drawn),Potency,[1],inactive
same,Potency,[2],inactive
same,outcome,[6],inactive
same,Potency,[5],inactive
O=C1/C(=C/c2ccc(O)c(O)c2)Oc2ccccc21,Potency,[1],inactive
same,Potency,[2],inactive
same,Potency,[3],1.84 µM (active)
same,Potency,[4],2.06 µM (active)
Cc1cc(I)ccc1Nc1c(C(=O)NOCC2CC2)cc(F)c(F)c1F,Potency,[1],23.1 µM (active)
same,Potency,[2],18.4 µM (active)
same,Potency,[3],8.33 µM (active)
same,Potency,[4],7.42 µM (active)
same,Potency,[5],inactive
same,Z-AUC,[8],0.467 (inactive)
same,Z-AUC,[8]; [13],0.0632
same,Z-AUC,[8]; measured here: PEO4 Z-AUC,0.231
O=C1CCc2cc(S(=O)(=O)Nc3ccc(F)c(Cl)c3)c(F)cc2N1,Potency,[1],inactive
same,Potency,[2],inactive
same,outcome,[6],inactive
same,Potency,[3],inactive
same,Potency,[4],inactive
same,Potency,[5],inactive
C[C@@H]1N=C(N)NC(N(C)C)=N1,Potency,[1],inactive
same,Potency,[2],inactive
same,Potency,[3],inactive
same,Potency,[5],inactive
same,Potency,[9],inactive
same,Z-AUC,[8],1.33 (inactive)
same,Z-AUC,[8]; [13],1.06
same,Z-AUC,[8]; measured here: PEO4 Z-AUC,1.03
Nc1ncnc2c1nc(Cl)n2C1O[C@H](CO)[C@@H](O)[C@H]1O (stereo partly drawn),Potency,[1],2.91 µM (active)
same,Potency,[2],1.84 µM (active)
same,Potency,[3],2.59 µM (active)
same,Potency,[4],1.84 µM (active)
CN1CCC(c2c(O)cc(O)c3c(=O)cc(-c4ccccc4Cl)oc23)C(O)C1 (stereo not drawn),Potency,[1],0.231 µM (active)
same,Potency,[2],0.517 µM (active)
same,Potency,[3],0.291 µM (active)
same,Potency,[4],0.259 µM (active)
O=C1CCCC2=C1C1(CCCC1)N=C(Nc1nc3ccccc3o1)N2,Potency,[1],inactive
same,Potency,[2],inactive
same,outcome,[6],inactive
same,Potency,[3],inactive
same,Potency,[4],inactive
same,Potency,[5],inactive
CN(C)CC1CCn2cc(c3ccccc32)C2=C(C(=O)NC2=O)c2cn(c3ccccc23)CCO1 (stereo not drawn),Potency,[1],inactive
same,Potency,[2],inactive
same,Potency,[3],13 µM (active)
same,Potency,[4],16.4 µM (active)
NC(=O)c1nc(F)c[nH]c1=O,Potency,[1],inactive
same,Potency,[2],inactive
same,Potency,[3],inactive
same,Potency,[5],20.2 µM (active)
same,Potency,[9],9.04 µM (active) and 22.4 µM (active)
same,Z-AUC,[8],-0.413 (inactive)
same,Z-AUC,[8]; [13],-0.874
same,Z-AUC,[8]; measured here: PEO4 Z-AUC,-0.858
O=C(NOCCO)c1ccc2cncn2c1Nc1ccc(I)cc1F,Potency,[1],inactive
same,Potency,[2],inactive
same,Potency,[5],inactive
same,Z-AUC,[8],1.17 (inactive)
same,Z-AUC,[8]; [13],0.484
same,Z-AUC,[8]; measured here: PEO4 Z-AUC,0.455
O=C1CCCC2=C1C(c1ccncc1Br)N=C(Nc1nc3ccccc3o1)N2 (stereo not drawn),Potency,[1],inactive
same,Potency,[2],inactive
same,outcome,[6],inactive
same,Potency,[5],inactive
CNS(=O)(=O)c1ccc2c(c1)/C(=C/c1[nH]c3c(c1CCCN1CCN(C)CC1)CCCC3)C(=O)N2,Potency,[1],inactive
same,Potency,[2],inactive
same,Potency,[3],inactive
same,Potency,[4],16.6 µM (active)
same,Potency,[5],inactive
same,Potency,[9],inactive
same,Z-AUC,[8],0.43 (inactive)
same,Z-AUC,[8]; [13],0.259
same,Z-AUC,[8]; measured here: PEO4 Z-AUC,-0.147
Cc1cc(Nc2nc(NC(C)c3ccc(F)cc3)c(C#N)cc2F)n[nH]1 (stereo not drawn),Potency,[1],0.164 µM (active)
same,Potency,[2],0.731 µM (active)
same,Potency,[3],0.92 µM (active)
same,Potency,[4],0.731 µM (active)
CN1CCN(Cc2ccc(Nc3ncc(Cl)c(Nc4ccccc4S(=O)(=O)N(C)C)n3)cc2)CC1,Potency,[1],0.0596 µM (active)
same,Potency,[2],0.0668 µM (active)
same,Potency,[3],0.0241 µM (active)
same,outcome,[5],inactive [at 9.52 µM]
same,"activity change, negative = inhibition",[9],-3.36% [at 9.73 µM] (inactive)
same,Potency,[8],0.0796 µM (active)
same,Z-AUC,[8]; [13],-1.68
same,Z-AUC,[8]; measured here: PEO4 Z-AUC,-1.52
